# Screening results (PubChem BioAssay)
# TDP1 cell CPT: qHTS for Inhibitors of human tyrosyl-DNA phosphodiesterase 1 (TDP1): qHTS in cells in presence of CPT | 420,000 tested, 12% active | Potency, µM (doses to about 46.2 µM), for the others: at the top dose activity change, negative = growth inhibition, actives largely listed as inhibitors | AID 686979, 2013 | chicken DT40 Tdp1-/-;hTDP1 cells + 20 nM CPT, ATP luminescence, 48 h; also: % is scaled to controls: 0 for no effect and ±100 for the full control effect; nearly all actives have a fitted effect of over 55% in size
#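 Chicken DT40 Tdp1-/- cells complemented with human TDP1, 400 cells/well, exposed to compounds plus 20 nM camptothecin for at least 48 h at 37 C; viability read as ATP content by CellTiter-Glo luminescence.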
# HT1080NT lethal: qHTS for induction of synthetic lethality in tumor cells producing 2HG: qHTS for the HT-1080-NT fibrosarcoma cell line; HT-1080-NT fibrosarcoma viability, CellTiter-Glo ATP luminescence, 48 h; Potency, µM (doses to about 46.1 µM), for inactives: at the top dose activity, negative = less viability, actives largely listed as cytotoxic; 360,000 tested, 1.6% active;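 also: NT is the 2HG producing partner of a matched IDH1 knockdown line; 0% = DMSO-treated cells and -100% = media-only wells without cells; nearly all actives have a fitted effect of over 55% in size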
#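 Viability of the 2HG-overproducing fibrosarcoma line after 48 hours of compound exposure at 37 degrees C was determined by luminescence with CellTiter-Glo, and concentration-effect curves were then fitted and categorized.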
# HT1080 IDH1KD tx: qHTS for induction of synthetic lethality in tumor cells producing 2HG: qHTS for the HT-1080-IDH1KD cell line. HT-1080 IDH1 knockdown viability, ATP luminescence, 48 h. Potency, µM (highest dose often 46.1 µM), for inactives: at the highest dose activity, negative = toxicity, usual class: cytotoxic. 360,000 tested, 2% active. AID 686971, 2013;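 also: 0% = DMSO wells and -100% = cell-free medium wells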
#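 Knockdown cells (IDH1KD HT-1080) received compounds 2 h after plating at 750 cells/well and were kept 48 h at 37 °C in 5% FBS RPMI. A CellTiter-Glo luminescence read gave % activity for curve fitting.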
# TGFb SMAD3 inh: qHTS for Inhibitors of TGF-b | HepG2 CAGA-GFP TGF-b/SMAD3 reporter, GFP fluorescence, 18 h; TGF-beta stimulated, 500 pg/mL final | Potency, µM (highest dose often 46.1 µM), without a hit: top-dose activity, negative = inhibition, most hits filed as inhibitors | 410,000 tested, 1.2% active; also: % is scaled to controls: 0 for no effect and ±100 for the full control effect; nearly all actives have a fitted effect of over 65% in size
#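 First, reporter cells (HEPG2 CAGA-GFP) rested 2 h at 37 degrees C. Next, compounds were pinned in and TGF-beta added to 500 pg/mL final. After 18 h, GFP was imaged per cell and summed per well.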
# TDP1 cell noCPT: qHTS for Inhibitors of human tyrosyl-DNA phosphodiesterase 1 (TDP1): qHTS in cells in absence of CPT | 420,000 tested, 15% active | AID 686978, 2013 | Potency, µM (series often up to 46.2 µM), without a hit: at the highest dose activity change, negative = growth inhibition, hits mostly inhibitors | DT40 Tdp1-/- hTDP1 cells, no CPT, ATP luminescence, 48 h; also: % is scaled to controls: 0 for no effect and ±100 for the full control effect; nearly all actives have a fitted effect of over 55% in size
#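 Chicken DT40 Tdp1-/- cells stably complemented with human TDP1 were seeded at 400 cells/well with DMSO in place of 20 nM camptothecin. After compound pinning, cells grew at least 48 hr at 37 °C; viability read by CellTiter-Glo luminescence.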
# HepG2 viability: qHTS for Inhibitors of TGF-b: Cytotox Counterscreen; HepG2 CAGA-GFP viability, ATP luminescence, 18 h; Potency, µM (doses to about 46.1 µM), without a hit: at the top dose activity change, negative = cytotoxicity, actives largely listed as cytotoxic; 410,000 tested, 0.76% active; AID 588856, 2011
#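 CellTiter-Glo luminescence gave cytotoxicity after 18 hours at 37 degrees C. The cells were HepG2 CAGA-GFP in 1% FBS DMEM, stimulated with 500 pg/mL TGF-beta after compound addition. %Activity was normalised to no-cell wells (complete cell-killing) and DMSO (no toxicity), and curves were fitted and classified.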
# Numbers without * were called inactive; ? = inconclusive; . = not tested or not shown; [ ] = another dose, or the depositor's remark. Only some compounds are listed: those with a hit (about 17% of all), similar ones and a draw of the others. Calls follow the shape of the dose curve; as a rule, active = well fitted curve in the direction sought with a large enough effect; inconclusive = small, poorly fitted or top-dose-only effect, or another doubt; inactive = no such curve, though single readings can be large; an effect the other way counts as inactive or inconclusive. Potency is read from the fitted curve at half-maximal effect.
SMILES,TDP1 cell CPT,HT1080NT lethal,HT1080 IDH1KD tx,TGFb SMAD3 inh,TDP1 cell noCPT,HepG2 viability
COc1cc(-c2cc(C(=O)Nc3c(Cl)cc(Cl)cc3Cl)c3ccccc3n2)cc(OC)c1OC,21µM*,-3%,-9%,2%,18µM*,1%
CCN(CC)S(=O)(=O)c1ccc(N2CCCC2)c(NC(=O)CC(C)(C)C)c1,11%,3%,2%,3%,-7%,1%
O=C(O)C1CCN(S(=O)(=O)c2ccc3[nH]ccc3c2)CC1,10%,4%,5%,34%,-4%,-8%
CCOc1cc(/C=C2\C(=O)ON=C2C)ccc1OCc1ccccc1,?,?,?,-15%,15µM*,5%
Cc1nn(S(=O)(=O)c2ccc(F)cc2)c(C)c1S(=O)(=O)N1CCCCC1,0%,5%,5%,14%,11%,-43%
O=C(Nc1cc(Cl)ccc1Cl)Nn1cnnc1,15%,10%,4%,-6%,3%,6%
O=C(O)c1ccc2c(c1)C(=O)N(c1ccc(OCc3ccccc3)cc1)C2=O,-9%,-4%,-7%,-1%,-7%,-17%
CCN1CCN(CCCNC(=O)C2CCCN(c3nc4c(C)cc(C)cc4s3)C2)CC1 (stereo not drawn),23µM*,?,?,-22%,21µM*,-52%
Nc1nc2c(nc(Br)n2C2CC(O)C(CO)O2)c(=O)[nH]1 (stereo not drawn),-1%,.,.,.,5%,.
COc1ccccc1CCn1cc(C#N)c(=O)[nH]c1=O,1%,2%,0%,2%,-17%,-21%
O=C(CSC1=NCCN1)NC1CCCCCC1,?,-6%,-17%,?,18µM*,-47%
COc1ccccc1CNc1ncnc2onc(-c3ccc(F)cc3)c12,-30%,.,.,7%,-32%,-8%
COCC(=O)Nc1cc(C(=O)N2CC3CCC2C3)c2c(c1)nc(-c1ccncc1)n2C (stereo not drawn),9%[9.04 µM],.,.,.,-4%,.
COc1cccc(Cn2c(=O)c(-c3cn(C)c4ccccc34)nc3cnc(N4CCNCC4)nc32)c1,7.3µM*,.,.,.,21µM*,.
O=C(Nc1ccc(Cc2ccncc2)cc1)c1cc(F)c(F)cc1Cl,-4%,11%,-6%,-11%,-17%,5%
CC(=NNC(=S)Nc1ccc(C)cc1)c1ccccn1,0.018µM*,?,?,?,0.018µM*,-57%
CCCNC(=O)Nc1ccc2c(c1)N(C)C(=O)c1ccccc1S2,-25%,-9%,-13%,15%,?,-13%
CN1CCN(c2ccc(S(=O)(=O)N3CCCCC3)cc2NC(=O)c2ccc3ccccc3c2)CC1,?,-16%,?,35µM*,?,-54%
CC(=O)c1cccc(-c2ccnc3c2CC(C(=O)NCC2CC2)O3)c1 (stereo not drawn),23µM*,?,?,3%,?,-8%
Cc1cc(C(=O)C(=O)N(C)C)c(C)n1-c1ccc([N+](=O)[O-])cc1,-20%,0%[9.24 µM],-10%,?,-25%,2%
COc1ccc(C2C(=O)N(C3CCC(C)CC3)CC(=O)N2CCC2=CCCCC2)cc1OC (stereo not drawn),23µM*,.,.,0%,23µM*,-15%
CCc1ccc(S(=O)(=O)c2nnn3c2nc(Nc2cc(OC)ccc2OC)c2sccc23)cc1,-12%,.,.,93%,-11%,4%
Cc1ccc(-n2ncc3c(Nc4cccc(C)c4C)ncnc32)cc1,?,.,.,4%,?,-12%
Cc1ccc2c(c1)N(C(=O)CCC(=O)NCC(C)c1ccccc1)CC(C)O2 (stereo not drawn),?,17%,7%,-1%,?,-7%
CC(=O)c1cn(CC(=O)Nc2ccc(C)cc2C)c2ccccc12,5.2µM*,-4%,-16%,1%,5.8µM*,-9%
SMILES,TDP1 cell CPT,HT1080NT lethal,HT1080 IDH1KD tx,TGFb SMAD3 inh,TDP1 cell noCPT,HepG2 viability
CCc1ccc(N(CC(=O)NC(C)C)C(=O)CCC(=O)Nc2nccs2)cc1,-3%,-1%,3%,9%,-8%,14%
CCc1ccc(CN(Cc2ccco2)C(=O)c2ccc(C)cc2)cc1,?,.,.,-31%,?,-61%
COC(=O)C1=C(C)NC(C)=C(C(=O)OCCCN2CCC(c3ccccc3)(c3ccccc3)CC2)[C@H]1c1cccc([N+](=O)[O-])c1,12µM*,.,.,.,12µM*,.
Cc1csc(N(C)C(=O)CSc2nnc(COc3cccc4ccccc34)o2)n1,5.8µM*,6.3µM*,?,?,5.8µM*,-8%
CCS(=O)(=O)Nc1cccc(-c2nc3cccnc3s2)c1,-10%,9%,8%,-13%,?,-27%
Cc1nc(-c2ccccc2)sc1-c1ccc(SCC(=O)Nc2ccccc2)nn1,?,.,.,-10%,23µM*,-9%
O=C1NC2c3c(Cl)sc(Cl)c3C(=O)C2O1 (stereo not drawn),21µM*,?,?,0%,21µM*,-34%
CCOC(=O)c1c(-c2ccccc2)oc2ccc(O)c(CN3CCCC3)c12,23µM*,?,?,-4%,21µM*,-59%
CC1=C(C(=O)N2CCCCCC2)CC(CC(=O)NCCN2CCOCC2)C(=O)N1CCC1=CCCCC1 (stereo not drawn),4%,8%,2%,.,2%,.
Cc1nc(C(=O)Nc2ccc(F)cc2)nn1-c1ccc([N+](=O)[O-])cc1,-14%,17%,2%,2%,-7%,-1%
CC(C)Cc1ccc(-c2cc3nc(NCCc4ccc(S(N)(=O)=O)cc4)ccn3n2)cc1,23µM*,?,23µM*,11%,12µM*,-32%
